VACV Venus inh = qHTS for Stage-Specific Inhibitors of Vaccinia Orthopoxvirus: Venus Reporter Primary qHTS. Potency, µM (highest dose often 36.5 µM), hits mostly inhibitors. hit rate 0.46% among 330,000. Vaccinia virus Venus reporter expression, fluorescence; calls by dose curve; tested in A549 cells; also: nearly all actives have a fitted effect of over 30% in size
MARV entry inh = qHTS for inhibitors of binding or entry into cells for Marburg Virus | Marburg virus pseudotyped entry inhibition, cell reporter | Potency, µM (titrated, usually from 37.8 µM), actives largely listed as inhibitors | hit rate 1.8% among 300,000; calls by dose curve; tested in HEK293 cells
FMDV antiviral = High Throughput Screening for Foot and Mouth Disease Virus Antivirals; FMDV antiviral cell-based qHTS; Potency, µM (doses to about 57.9 µM), most hits filed as inhibitors; hit rate 1.2% among 410,000; AID 1159524, 2015; calls by dose curve; tested in HEK293T cells; also: read-out not given here; nearly all actives have a fitted effect of over 45% in size
Lassa entry inh = qHTS for Inhibitors of binding or entry into cells for Lassa Virus; Potency, µM (highest dose often 37.9 µM), most hits filed as inhibitors; Lassa virus pseudotype entry inhibition, cell reporter; AID 540256, 2011; hit rate 1.2% among 300,000; calls by dose curve; tested in HEK293 cells; also: nearly all actives have a fitted effect of over 50% in size
VACV mCherry inh = qHTS for Stage-Specific Inhibitors of Vaccinia Orthopoxvirus: mCherry Reporter Primary qHTS; Vaccinia virus mCherry reporter infection, fluorescence; Potency, µM (titrated, usually from 36.5 µM), most hits filed as inhibitors; hit rate 0.63% among 310,000; AID 720579, 2013; calls by dose curve; tested in A549 cells; also: nearly all actives have a fitted effect of over 35% in size
A number is an active result; . = inactive; ? = inconclusive; / = no result shown; + = active, no number; ! = not active in a repeat; [ ] = remark or other dose. This is a sample that favours compounds with a hit; in the whole collection about 3.2% have one here.

SMILES	VACV Venus inh	MARV entry inh	FMDV antiviral	Lassa entry inh	VACV mCherry inh
O=C(O)CCCOc1ccc(Cl)cc1Cl	?	/	.	/	+!
O=C(CCl)N(c1ccc(Cl)cc1)c1c[nH]c2ccccc12	13µM	?	?	?	?
COc1ccccc1S(=O)(=O)N1CCN(c2nc(-c3cccs3)nc3ccccc23)CC1	.	/	/	/	.
CCCc1nnc(NC(=O)c2nc(S(=O)(=O)Cc3cccc(C)c3)ncc2Cl)s1	/	/	28.2µM	/	/
CC(C)NC(=O)N(C)C[C@H]1Oc2c(NC(=O)Cc3ccccc3)cccc2C(=O)N([C@H](C)CO)C[C@@H]1C	.	/	.	/	.
CCOc1ccc(-c2cn3ccccc3n2)cc1	?	3.55µM	.	?	.
COc1ccc2c(c1)C=C/C2=C/c1ccc(N(C)C)cc1	.	/	/	/	.
CC1Cc2cc(S(=O)(=O)N3CCC(C(=O)NCc4ccco4)CC3)ccc2N1C(=O)C1CCC1 (stereo not given)	.	13µM	.	?	.
O=C(NCC1CCC2(CCN(Cc3cccc(-c4ccco4)c3)CC2)O1)c1ccccc1 (stereo not given)	.	/	.	/	.
Cn1nnnc1Sc1ncnc2scc(-c3ccc(Cl)cc3)c12	/	/	20µM	/	/
COc1cccc(/C=N/NC(=O)CNC(=O)C(c2ccccc2)c2ccccc2)c1O	?	?	.	10µM	3.5µM
CC(NC(=O)NNC(N)=S)(C(F)(F)F)C(F)(F)F	28µM	.	.	.	?
c1ccc(CCn2c3ccccc3c3nnc(SCc4ccc5nonc5c4)nc32)cc1	.	3.26µM	?	5.8µM	.
Cc1cc(/C=C2/NC(=O)NC2=O)c(C)n1-c1sc2c(c1C#N)CCCC2	.	?	.	4.5µM	?
S=c1[nH]nc(-c2cc(-c3ccccc3)n[nH]2)n1/N=C/C(Br)=C/c1ccccc1	?	?	?	?	14.1µM
O=C1CCC(C(=O)OCC(=O)c2ccccc2)N1 (stereo not given)	.	?	.	.	.
Cc1ccc2nc(N3CCN(S(=O)(=O)c4ccc(C)c(Cl)c4)CC3)c(C#N)cc2c1	/	4.6µM	.	?	/
O=C(CCS(=O)(=O)c1nc(-c2cccs2)cc(C(F)(F)F)n1)Nc1ccc(OC(F)(F)F)cc1	.	?	.	?	.
O=C(NCc1ccco1)c1ccc(C(=O)NCc2ccco2)cc1	.	.	.	.	.
CCN(CC)CCN(C(=O)c1ccc2c(c1)CCCC2)c1nc2ccc(C)cc2s1	.	10µM	?	?	.
CCOC(=O)C1=C(C)N=C2SC(C)C(=O)N2C1c1ccc(C(=O)OC)cc1 (stereo not given)	.	.	.	.	.
C[C@@H]1C[C@@H](CC(=O)NCC2Cc3cccc(-c4ccncc4)c3O2)NC(=S)N1 (stereo not given in full)	.	/	.	/	.
Fc1ccc(-c2cn3ccccc3n2)cc1	/	/	.	/	/
COc1ccc(-c2c(C(C)=O)c(C)nc3sc4c(=N)n(N)cnc4c23)cc1	12.6µM	.	.	?	7.08µM
Cc1cnc(SCc2ccccn2)nc1C1CCCN(C(=O)c2ccc3c(c2)OCO3)C1 (stereo not given)	.	/	.	/	.
SMILES	VACV Venus inh	MARV entry inh	FMDV antiviral	Lassa entry inh	VACV mCherry inh
O=C(c1cc([N+](=O)[O-])cc([N+](=O)[O-])c1)N1CCCc2ccccc21	.	10µM	.	.	.
Cc1c(C(=O)N(C)Cc2ccccc2)oc2c(Cl)cccc12	.	.	.	.	.
CN1CCN(CCOCCOc2ccc(Br)cc2Cl)CC1	/	/	.	/	/
CCOC(=O)c1sc(NC(=O)CSc2nnc(Cc3ccccc3)o2)c(C#N)c1C	.	.	32µM	.	/
COC(=O)[C@@H]1CCCN1C(=O)c1c(OC)cc(=O)n2c1CCN(Cc1ccc3cccnc3c1)CC2	.	/	.	/	.
COC(=O)c1ccc(CCc2cc(O)c(Br)cc2O)cc1	.	.	.	.	.
COc1cccc(NC(=O)c2ccc3c(c2)CCN3S(C)(=O)=O)c1	.	.	.	.	.
C[C@@](N)(C(=O)O)[C@@H]1C[C@@H]1C(=O)O	.	/	40µM	/	.
Cc1ccccc1CN1[C@H](C)[C@@H](c2ccccc2)Oc2c(Cl)cccc2S1(=O)=O	/	/	/	.	/
COc1ccc(C(=O)C[n+]2cc(-c3ccc(OC)cc3)n3c2CCCC3)cc1	?	?	?	.	.
N#CC1c2ccccc2-c2ccccc2N1C(=O)c1ccccc1 (stereo not given)	?	/	.	/	.
Cc1ccc2c(c1)c(/C=C/c1cc[n+](C)cc1)c(C)n2C	.	/	?	/	.
COc1ccc(OCC(O)CN(C2CCCCC2)C2CCCCC2)cc1 (stereo not given)	.	?	.	14.6µM	.
CCOC(=O)CN1C(=O)NC(c2cccc(C(F)(F)F)c2)C(C(=O)OC)=C1C (stereo not given)	/	.	/	/	/
COCCCNCCCOc1ccc(C)cc1Br	.	?	.	?	.
Cc1ccc(NC(=O)Cc2ccccc2Cl)cc1S(=O)(=O)N(C)C	.	?	.	?	?
CNC(=S)N/N=C/c1cn(CCOc2cccc(OC)c2)c2ccccc12	?	?	.	?	4µM
CCOC(=O)c1cc2c(C)n(-c3ccc(OCC)cc3)c(C)c2ccc1=O	.	?	39.8µM	?	?
CSCCC(NC(=O)c1ccccc1)C(=O)N1CCN(C(c2ccccc2)c2ccccc2)CC1 (stereo not given)	?	.	?	14µM	?
CN(C)S(=O)(=O)c1cc(NC(=O)CN2CCN(c3ccccc3O)CC2)ccc1Cl	.	.	.	0.562µM	.
CC(NC(=O)Nc1nnc(C(F)(F)F)s1)(C(F)(F)F)C(F)(F)F	2.5µM	?	?	3.5µM	4µM
O=C(CN(C(=O)c1ccccc1Cl)N1C(=O)CCCC1=O)c1ccc(Cl)cc1	/	/	.	/	/
CC(C)OC(=O)c1cc(NC(=S)Nc2ccc([N+](=O)[O-])cc2)cc(C(=O)OC(C)C)c1	.	14µM	?	?	.
O=[N+]([O-])c1ccc(OCC(O)CN(C2CCCCC2)C2CCCCC2)cc1 (stereo not given)	.	?	?	.	.
CCc1ccc(Nc2n[n+](-c3ccccc3)c(-c3ccc(N(CC)CC)cc3)s2)cc1	11µM	/	?	/	?
CNC(=O)c1cc(-c2cccs2)on1	?	/	/	/	.
CC[C@H](C)[C@@H]1OC(=O)[C@@H](C)[C@@H](CC)NC(=O)[C@H](C)N(C)C(=O)C(C)(C)C(=O)C(C)NC(=O)[C@H](Cc2ccccc2)N(C)C(=O)[C@H](C(C)C)N(C)C(=O)CNC(=O)[C@H](CC(C)C)N(C)C(=O)CNC1=O (stereo not given in full)	2.24µM	/	.	/	2µM
Cc1cc2ncn(/N=C/c3ccc([N+](=O)[O-])o3)c2cc1C	16µM	?	/	.	28µM
